TEAD-YAP block: TEAD-YAP interaction inhibition; HEK-TIYL cells, TEAD-Gal4/YAP UAS-luciferase luminescence; inhibition, % at 9.12 µM; 640,000 compounds, 1.4% hits; AID 1259422; in the data active means inhibition above about 32%;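 further: 0% = median of test compound wells and 100% = reference inhibitor wells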
FBW7 act: activators of human E3 ligase FBW7. Q969H0. AlphaScreen FBW7–phospho-cyclin E peptide binding, activator screen. normalized activity (activation), % at 26.1 µM. 650,000 compounds, 0.13% hits; in the data active means normalized activity above about 1.9%;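 further: purified mutant Fbw7 with reduced substrate affinity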
GPR151 ag: human GPR151 activation; Q8TDV0; 650,000 compounds, 1% hits; PathHunter beta-arrestin GPR151 cells, luminescence; AID 1508602; activation, % at 11.2 µM; in the data active means activation above about 4.9%;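 further: 0% = median of compound wells and 100% = cells with positive control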
MITF primary: inhibitors of human MITF. O75030. 650,000 compounds, 0.91% hits. AID 1259374. inhibition, % at 2.6 µM. AlphaScreen MITF homodimerization, bead proximity signal; in the data active means inhibition above about 50%;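 further: 0% = vehicle wells with protein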
GPR151 confirm: human GPR151 activation, confirmation screen; shares compounds with GPR151 ag; GPR151 PathHunter beta-arrestin cells, luminescence, 90 min; % of EA-reagent control over plate median; activation, % at 11.2 µM; 6,700 tested, under 10 active; AID 1508609;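 active means mean percent activation across replicates above the confirmation screen cutoff of 4.91%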
GPR119 ag: activates human GPR119 in a GPR151 counter-screen | shares compounds with GPR151 ag | GPR119 PathHunter beta-arrestin cells, luminescence, 90 min; 0 = compound-well median, 100 = enzyme-acceptor control | activation, % at 11.2 µM | 6,700 compounds, 0.3% hits;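 active means mean percent activation in the counterscreen above 29.09%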;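 further: counterscreen on off-target GPR119 to flag nonselective hits from the GPR151 activator screen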
Target sequence (Q8TDV5 whole entry, looked up): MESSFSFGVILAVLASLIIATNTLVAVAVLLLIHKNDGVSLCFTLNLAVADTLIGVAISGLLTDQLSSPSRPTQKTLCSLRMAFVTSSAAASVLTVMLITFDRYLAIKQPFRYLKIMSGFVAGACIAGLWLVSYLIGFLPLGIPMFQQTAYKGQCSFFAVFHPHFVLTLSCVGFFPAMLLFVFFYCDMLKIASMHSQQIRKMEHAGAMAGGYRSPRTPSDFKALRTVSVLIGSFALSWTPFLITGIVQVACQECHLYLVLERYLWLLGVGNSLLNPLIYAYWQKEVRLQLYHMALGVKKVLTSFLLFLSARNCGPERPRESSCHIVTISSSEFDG
Active calls of the source: *; / = no result shown. Hits are enriched below; roughly 3.5% of the tested compounds scored in any of these assays.

SMILES | TEAD-YAP block | FBW7 act | GPR151 ag | MITF primary | GPR151 confirm | GPR119 ag
C/C(=N\NC(=O)c1ccc(N2CCCC2=O)cc1)c1ccccn1 | -1 | 0 | 9.1* | -14 | 1 | 9
COc1cc(C2C(C#N)=C(N)Oc3n[nH]c(C(C)C)c32)ccc1O (stereo unspecified) | 8 | 0 | -1 | 1 | / | /
COc1ccc(Cl)cc1NC(=O)CN(C)CC(=O)Nc1ccc(Br)cc1 | 5 | 0 | 7.5* | 6 | 1 | 1
O=Cc1ccc(Sc2n[nH]c(-c3ccccc3)n2)c([N+](=O)[O-])c1 | 12 | 0 | 0 | 13 | / | /
O=C(Nc1ccc2c(c1)OCO2)c1ccnc(N2CCC(N3CCOCC3)CC2)c1 | -9 | 0 | 5.7* | -10 | 1 | 0
COC(=O)C(Cc1ccccc1)NC(=O)c1ccc(Br)cc1 (stereo unspecified) | -9 | 0 | 0 | -5 | / | /
Cn1c(=NC(=O)c2ccc(S(=O)(=O)N3CCCCC3)cc2)sc2cc(Br)ccc21 | 4 | 0 | -1 | 8 | / | /
CCC(=O)Nc1cnc(NC(=O)c2ccc(Cl)cc2)cc1C | -13 | 0 | 0 | 8 | / | /
Nc1ccc(-c2nnn(CC(=O)Nc3ccc(C4CCCCC4)cc3)n2)cc1 | -5 | 0 | 8.1* | -7 | 1 | 12
NCc1nc2ccncc2[nH]1 | 10 | 0 | -2 | -14 | / | /
CCOc1nc(NC(=O)NS(=O)(=O)c2ccccc2)nc(-c2ccccc2)n1 | -1 | 0 | 5.0* | 2 | 0 | 1
CCOC(=O)c1ccc(-c2ccc(/C=C3/C(=O)NC(=O)N(Cc4ccco4)C3=O)o2)cc1 | -61 | 0 | -1 | 34 | / | /
COc1cccc(NS(=O)(=O)c2ccc(Oc3ccccc3OC)cc2)c1 | 6 | 0 | -1 | -2 | / | /
Cc1ccc(COc2c(Br)cc(/C=C(\C#N)c3nn(CCO)c(N)c3C#N)cc2Br)cc1 | -4 | 0 | 6.9* | 7 | 0 | 5
O=C(CCCCCCC(=O)Nc1ccccc1[N+](=O)[O-])Nc1ccccc1[N+](=O)[O-] | 8 | 0 | -1 | -9 | / | /
Cc1cc(NC(=O)C(C)N(c2ccc(Cl)cc2)S(C)(=O)=O)ccc1Br (stereo unspecified) | -1 | 0 | 6.4* | 10 | 0 | 6
COCCN1C(=O)C2C(C(=O)Nc3ccc(C(C)C)cc3)C3C=CC2(O3)C1C(=O)NC1CCCC(C)C1C (stereo unspecified) | 2 | 0 | -1 | 11 | / | /
CCOc1ccc2nc(Nc3nc(C)cc(-c4ccccc4)n3)nc(C)c2c1 | -11 | 0 | 0 | -5 | / | /
CNS(=O)(=O)c1ccccc1Nc1cc(Nc2ccccc2S(=O)(=O)NC)c(C(F)(F)F)cn1 | 1 | 0 | 2 | 21 | / | /
Cc1cc(NC(=O)CSc2nc3ccsc3c(=O)n2-c2ccc(C(N)=O)cc2)no1 | -9 | 0 | 5.0* | -4 | 0 | 13
C/C(=N\O)c1oc2ccc3c(C)cc(=O)oc3c2c1C | 6 | 0 | 0 | 0 | / | /
O=C(/C=C/c1ccc([N+](=O)[O-])cc1)Nc1ccccc1Cl | -10 | 0 | 7.4* | -18 | -2 | -12
CCCSc1nnc2c(n1)OC(c1cc(OC)c(OC)c(OC)c1)Nc1ccccc1-2 (stereo unspecified) | -110 | 0 | 1 | 4 | / | /
C=CCn1c(SCC(=O)c2cccc3ccccc23)nnc1-c1ccc(OC)cc1 | 0 | -1 | -1 | 15 | / | /
O=C(c1cc(Cl)ccc1Cl)N(CCn1cccn1)c1nc2c(F)cccc2s1 | -8 | 0 | 6.1* | 0 | 0 | 0
SMILES | TEAD-YAP block | FBW7 act | GPR151 ag | MITF primary | GPR151 confirm | GPR119 ag
COc1cc(C(=O)Nc2cc(C)c(O)cc2C)cc(OC)c1OC | 5 | 0 | 6.1* | -6 | 1 | 4
COc1cc(NC(=O)c2ccnc(N3CCN(c4ccccn4)CC3)c2)cc(OC)c1OC | 14 | 0 | 0 | 4 | / | /
O=S(=O)(Cc1ccccc1)N1CCCC(N2CCOCC2)C1 (stereo unspecified) | -10 | 0 | 20* | 6 | 0 | 15
Cc1ccc(C)n1-c1ccc(Cl)cc1C(=O)O | 8 | -1 | 7.7* | 70* | -1 | -9
Cc1ccnc(SCc2nc3ccccn3c2Br)n1 | -31 | 0 | 15* | 18 | -1 | -14
CCOC(=O)c1c(NC(=O)Nc2ccc(Cl)cc2)sc2c1CC(C)(C)OC2 | -10 | 0 | 5.2* | -9 | 2 | 8

Source: PubChem (The Scripps Research Institute Molecular Screening Center)
